These results are taken from PubChem BioAssay AID1159580 (chemical genetic matrix, 2015).

Screen size: about 5,500 compounds; about 2,000 (36%) were called active. Another 18% or so got no clear call; they are omitted. This is one part of the list. Values without a mark were called inactive. Rule as the data show it: active = normalized growth mostly below about 0.91 (no sharp cut-off); inconclusive = no clear call, values can overlap the other calls; inactive = mostly above about 0.92.

This test can be described thus: chemical genetic growth profiling, strain panel (AID 1159580).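 Also: tested at 20 µM; growth read once vehicle control cultures reached saturation at 30 °C; 1 = growth at the plate median or of vehicle wells; lower values mean less growth of the strain.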 As to conditions: S. cerevisiae deletion strains, growth OD.
Setting [1] is: locus YAL040C, strain CLN3, hits give low values.
The mark [2] stands for this setting: locus YCL061C, strain MRC1 (second series), hits give low values.
[3] abbreviates: locus YDR363W, strain ESC2, hits give low values.
The mark [4] stands for this setting: locus YER002W, strain NOP16, hits give low values.
Setting [5] is: locus YGR078C, strain PAC10, hits give low values.
The mark [6] stands for this setting: locus YJR075W, strain HOC1, hits give low values.
The mark [7] stands for this setting: locus YNL153C, strain GIM3, hits give low values.
The mark [8] stands for this setting: locus YNL175C, strain NOP13, hits give low values.
The mark [9] stands for this setting: locus YNL197C, strain WHI3, hits give low values.
[10] abbreviates: locus YNL224C, strain SQS1, hits give low values.
The mark [11] stands for this setting: locus YOR083W, strain WHI5 (second series), hits give low values.
Where [12] appears, read: locus YPL055C, strain LGE1, hits give low values.

For the compound `O=C(O)C1C2CCC(O2)C1C(=O)O` (stereo unspecified), the normalized growth runs as follows: (locus YAL013W, strain DEP1, hits give low values) 1.04; under setting [1], 0.983; under setting [2], 1; (locus YDR150W, strain NUM1, hits give low values) 1; under setting [3], 1; under setting [4], 0.996. Further, the normalized growth reads like this: under setting [5], 0.985; under setting [6], 1.02; (locus YMR263W, strain SAP30, hits give low values) 0.995; under setting [7], 1; under setting [8], 1.01; under setting [9], 0.998. Further, the normalized growth runs as follows: under setting [10], 1.02; under setting [11], 1.06; under setting [12], 1.06.

For `CC1(C(=O)O)C2CCC(O2)C1(C)C(=O)O` (stereo unspecified), the normalized growth under setting [1] is 0.902; the normalized growth under setting [2] was 0.984; the normalized growth under setting [3] was 0.982; the normalized growth under setting [4] was 0.914 (active); the normalized growth under setting [5] is 0.985; the normalized growth (locus YGR229C, strain SMI1, hits give low values) is 1. The normalized growth reads like this: under setting [6], 1.03; (locus YNL128W, strain TEP1, hits give low values) 0.943; under setting [7], 0.886; under setting [8], 0.904 (active); under setting [9], 0.884 (active); under setting [10], 0.914 (active). For the same compound, the normalized growth (locus YNL322C, strain KRE1, hits give low values) is 0.989; the normalized growth under setting [11] is 0.833 (active); the normalized growth under setting [12] was 1.04; the normalized growth (locus YPL241C, strain CIN2, hits give low values) was 0.97.
